# Source: PubChem BioAssay (NCI)
# Compounds without any hit were thinned out: in the full panel of roughly 83,000, 20% have a hit.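 Assay: single dose, 48 h. Readout: percent growth (0 = no net growth; negative = cell death). Active: <10.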 Activity calls are given as the source filed them.
# Tested on: PC-3 prostate
# Experiment: NCI-60 one-dose screen, 48 h (100 = growth as untreated, 0 = no growth, -100 = all killed)
# Details: 10 µM unless noted
row,SMILES,growth
1,Cn1c(/C(C#N)=C/c2ccc3ccccc3c2)cc2ccccc21,28.8% (inactive)
2,Cn1cc(-c2nc(-c3c[nH]c4ncccc34)cs2)c2cc(F)ccc21,33.6% (inactive)
3,CC(=O)N1N=C(c2ccc(C)cc2)CC1c1ccc(Oc2ccc(Br)cc2)cc1 (centres undefined),87% (inactive)
4,NC1=NN=C2N(N)C(=O)c3cnn(-c4ccccc4)c3N2c2nc(-c3ccccc3)cc(-c3ccccc3)c21,90.5% (inactive)
5,Fc1ccc2nc(-c3cc(-c4ccc5c(c4)OCO5)n[nH]3)[nH]c2c1,23.3% (inactive)
6,CN(C)c1ccc(-c2ccc(-c3ccc(C(=N)N)c(F)c3)s2)cc1,-90.4% (active)
7,Cc1c(C)c2c(c(C)c1NC(=O)CCCCCCC(=O)O)CCC(C)(CCCC(C)CCCC(C)CCCC(C)C)O2 (centres undefined),69.7% (inactive)
8,Cc1cc(C)nc(NC(N)=NCCc2ccccc2)n1,37.7% (inactive)
9,C=C(C)[C@@H]1CC[C@]2(C(=O)O)CC[C@]3(C)[C@H](CC[C@@H]4[C@@]5(C)C/C(=C/c6ccc(OC)cc6)C(=O)C(C)(C)[C@@H]5CC[C@]43C)[C@@H]12,15.5% (inactive)
10,COc1ccc2[nH]cc(-c3nc(-c4c[nH]c5ncccc45)cs3)c2c1,44.2% (inactive)
11,CCc1ccc(-c2ccc(Nc3ccccc3)nn2)cc1S(N)(=O)=O,60.6% (inactive)
12,Cn1cccc1/C=C1/SC(=S)N(CCc2ccc(O)cc2)C1=O,69% (inactive)
13,CN1CCN(CCOc2ccc(-c3cnc4c(-c5ccccc5F)cnn4c3)cc2)CC1,32.4% (inactive)
14,O=c1c(CNc2ccc(S(=O)(=O)Nc3ncccn3)cc2)coc2ccccc12,92.2% (inactive)
15,Cc1ccc(-c2nc([P+](c3ccccc3)(c3ccccc3)c3ccccc3)c(N3CCOCC3)o2)cc1,-18.8% (active)
16,O=C1OC(c2ccc(Cl)c(Cl)c2)=C/C1=C/c1cccc([N+](=O)[O-])c1,97.9% (inactive)
17,COc1ccccc1-n1cnc(N)c1C(=O)c1cc(OC)c(OC)c(OC)c1,50.2% (inactive)
18,COc1ccc2c(c1)C/C(=C\c1cc(-c3ccc4c(c3)OCO4)n[nH]1)C2=O,71.6% (inactive)
19,CN(C)CCCC1(c2ccc(F)cc2)OCc2cc(-c3ccc(C(F)(F)F)nc3)ccc21 (centres undefined),68.7% (inactive)
20,O=c1c(CNc2ccc(S(=O)(=O)Nc3nccs3)cc2)coc2ccccc12,107% (inactive)

row,SMILES,growth
1,Cc1ccc2c(c1)c(-c1nc(-c3c[nH]c4ncccc34)cs1)cn2C,85.7% (inactive)
2,CC1(C)C(=O)/C(=C\c2ccco2)C[C@]2(C)[C@H]3CC[C@@H]4[C@@H](C(=O)/C=C/c5ccco5)CC[C@@]4(C)[C@]3(C)CC[C@@H]12,80.4% (inactive)
3,Cc1ccc(-c2nc([P+](c3ccccc3)(c3ccccc3)c3ccccc3)c(N3C[C@H]4C[C@H](C3)c3cccc(=O)n3C4)o2)cc1,82.7% (inactive)
4,C=C(C)[C@@H]1CC[C@]2(CN)CC[C@]3(C)[C@H](CC[C@@H]4[C@@]5(C)CCC(=O)NC(C)(C)[C@@H]5CC[C@]43C)[C@@H]12,37.4% (inactive)
5,Nc1c(Cl)cc(N=Nc2ccccc2)cc1Cl,96.2% (inactive)
6,CC(=O)O[C@H]1CC[C@]2(C)[C@H]3C(=O)C=C4[C@@H]5C[C@](C)(C(=O)N6CCCNCC6)CC[C@]5(C)CC[C@@]4(C)[C@]3(C)CC[C@H]2C1(C)C,6.04% (active)
7,CCCCCC1CCCCN1C(=O)OCC (centres undefined),91.9% (inactive)
8,Cn1cc(-c2nc(-c3c[nH]c4ncccc34)cs2)c2cc(Br)ccc21,76.7% (inactive)
9,O=C(N/N=C\c1ccccc1O)C1CC1,92% (inactive)
10,COc1ccc(OCC(CO)N2CCN(c3ccccc3)CC2)cc1 (centres undefined),84.6% (inactive)
11,Cn1cc(-c2nc(-c3c[nH]c4ncccc34)cs2)c2ccccc21,80.6% (inactive)
12,CC1(C)CC[C@]2(C(=O)Nc3ccccn3)CC[C@]3(C)C(=CC[C@@H]4[C@@]5(C)C/C(=C/c6ccncc6)C(=O)C(C)(C)[C@@H]5CC[C@]43C)[C@@H]2C1,28% (inactive)
13,C=C(C)[C@@H]1CC[C@]2(C(=O)O)CC[C@]3(C)[C@H](CC[C@@H]4[C@@]5(C)C/C(=C/c6cccc(I)c6)C(=O)C(C)(C)[C@@H]5CC[C@]43C)[C@@H]12,15.5% (inactive)
14,Oc1cccc2oc(=S)[nH]c12,111% (inactive)
15,CC(=O)O[C@H]1CC[C@@]2(C)C(=CC[C@@H]3[C@@H]2CC[C@]2(C)C(=O)N(O)C(=O)C[C@@H]32)C1,75.7% (inactive)
16,COc1ccc2c(c1)c(-c1nc(-c3c[nH]c4ncccc34)cs1)cn2C,61.1% (inactive)
17,O=C(O)c1cccc2c1Cc1cc([N+](=O)[O-])ccc1-2,110% (inactive)
18,CCOc1ccc(NC(=O)c2ccccc2-c2ccccc2C(=O)O)cc1,101% (inactive)
19,O=c1c2sc3ncc(Br)cc3c2ncn1-c1cccc(Cl)c1,81.9% (inactive)
